SMARCA2 act = activators of SMARCA2 function. MG213 cells, MMTV-luciferase reporter, dexamethasone, overnight. activation, % at 9.1 µM. 370,000 compounds, 1% hits. AID 652017; in the data active = activation above about 7.8%
hgDAF-12 ag = activates the H. glycines DAF-12 receptor ligand-binding domain; HEK293 GAL4-hgDAF12 UAS-luciferase reporter, agonist luminescence; normalized to butyrate control; activation, % at 6.8 µM; 370,000 compounds, 1.8% hits; AID 687014;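 active = activation above a cutoff set at the mean of all screened compounds plus 3 SD, cut at about 10% in these data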
hcDAF12 agonist = H. contortus DAF-12 activation, primary screen | activation, % at 6.8 µM | AID 652067 | HEK293 hcDAF-12 lit1-tk-luc reporter, luminescence; 0% DMSO, 100% Δ7-dafachronic acid | 370,000 compounds, 1.4% hits;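 active = activation above the mean of all tested compounds plus 3 SD, cut at about 5.5% in these data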
DAX1 inh-1 = inhibitors of human orphan nuclear receptor DAX1 (NR0B1); P51843; HEK293 Gal4-DAX1 luciferase reporter, luminescence; inhibition, % at 6.75 µM; 340,000 compounds, 0.99% hits;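 active = inhibition above the mean over all tested compounds plus 3 SD, cut at about 4.2% in these data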;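 note: inhibition shows as a rise in luminescence from relieved DAX1 repression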
Target sequence (P51843 207-470 limits assumed): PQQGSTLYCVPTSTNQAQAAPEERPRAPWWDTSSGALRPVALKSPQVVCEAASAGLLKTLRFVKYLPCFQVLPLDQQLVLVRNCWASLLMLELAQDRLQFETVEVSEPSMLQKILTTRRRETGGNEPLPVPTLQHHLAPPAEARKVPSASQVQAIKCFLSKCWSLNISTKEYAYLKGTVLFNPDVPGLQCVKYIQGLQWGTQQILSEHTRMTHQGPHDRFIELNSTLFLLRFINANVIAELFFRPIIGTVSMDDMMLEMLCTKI
DAX1 inh-2 = DAX1 (NR0B1) inhibition, primary screen. HEK293T StAR-luciferase reporter, SF-1/DAX-1 repression relief. inhibition, % at 6.8 µM. 370,000 compounds, 1.1% hits;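 active = inhibition above the mean over all tested compounds plus 3 SD, cut at about 3.6% in these data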;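 note: higher inhibition means more luminescence from relief of DAX-1 repression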
ssDAF12 agonist = activates DAF-12 receptor from parasite S. stercoralis; HEK293 ssDAF-12/GRIP1 lit1-tk-luc reporter, luminescence; % of 3 µM dafachronic acid response; activation, % at 6.8 µM; 370,000 compounds, 1% hits; AID 652126;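 active = activation above the mean over all tested compounds plus 3 SD, cut at about 0.9% in these data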
Of the large screens only hits and unclear results are named; the others gave an inactive call. An excerpt weighted towards active compounds, which were near 4.8% of everything screened.

Cc1noc(C)c1C(=O)NC(Cc1c[nH]c2ccccc12)C(=O)O (stereo not drawn)	ssDAF12 agonist 1.2
Cc1ccc(C)n1-c1ccc(-c2ccn[nH]2)cc1	none
CCOc1cc(S(=O)(=O)NCC2OCCc3ccccc32)c(OCC)cc1-n1cnnn1 (stereo not drawn)	DAX1 inh-1 4.6
Cc1cc2c(=O)n(C)c(SCC(=O)Nc3ccccc3)nc2s1	DAX1 inh-1 4.8
Cc1cccc[n+]1CCCCCCCCCC[n+]1ccccc1C	none
CN=C1S/C(=C/c2cn(CC(=O)OC)c3ccccc23)C(=O)N1C	ssDAF12 agonist 1.7
O=C(NCc1ccccn1)[C@@H]1CCCN1C(=O)[C@@H]1CCCN1C(=O)c1cccc2ccccc12	none (no result: DAX1 inh-1)
COc1ccc(C(=O)NC2=NCCS2)cc1	hgDAF-12 ag 12
COc1ccc(CCNC(=O)C/C(C)=N/NC(=O)c2ccc(N)cc2)cc1OC	ssDAF12 agonist 0.9
Cc1c(C#N)c(O)n(CCO)c(=O)c1N=Nc1ccc(S(N)(=O)=O)cc1	none
Cc1ccc(C2(C)NC(=O)N(CC(=O)Nc3ccccc3N3CCCC3)C2=O)cc1 (stereo not drawn)	none (no result: SMARCA2 act, hgDAF-12 ag, hcDAF12 agonist, DAX1 inh-2, ssDAF12 agonist)
COc1ccc(CC(=O)NNC(=O)c2nn(Cc3ccccc3)c(=O)c3ccccc23)cc1OC	DAX1 inh-1 5.1
CC1CCC/C(=N\NC(=O)Nc2ccccc2)C1 (stereo not drawn)	DAX1 inh-1 4.8
COc1ccc(/C=N/NC(=O)c2ccccc2OC)cc1COc1ccc(C)cc1	hcDAF12 agonist 5.6
Cc1ccc(-c2ccc(NC(=O)C3C4C=CC(C4)C3C(=O)O)cc2)o1 (stereo not drawn)	hgDAF-12 ag 13
Cc1ccc(N(C)S(=O)(=O)c2cc(-c3cnc(C4CC4)o3)ccc2C)cc1	none
CC(=O)c1ccc(OCc2cc(C(=O)N3CC[C@@H]4CCCC[C@H]4C3)no2)cc1	none
Clc1nnc(NN=C2CCCC2)c2ccccc12	ssDAF12 agonist 1.3
Cc1ccc(NCc2ccccc2O)cc1	none
CCN(CC)CCN1C(=O)C(=O)/C(=C(/O)c2ccc(F)cc2)C1c1cccnc1 (stereo not drawn)	DAX1 inh-1 5.0
CN(c1ccccc1C(=O)Nc1ccc(F)c(Cl)c1)S(C)(=O)=O	none
Cc1ccc(OCC(=O)Nc2cccc(O)c2)cc1C	hgDAF-12 ag 10.8
N=c1oc2ccc(Cl)cc2cc1C(=O)NC1CCCCCC1	none
Cc1nc2ccc(S(=O)(=O)NCC(=O)N3CCc4ccccc43)cc2s1	ssDAF12 agonist 0.9
CCCOc1ccc(-c2nc(SCc3ccccc3)[nH]c(=O)c2C#N)cc1OC	ssDAF12 agonist 4.3
COc1ccccc1-n1ccnc(SCC(=O)NCCc2ccccc2)c1=O	none
Cc1ccc(C(=O)N2CCN(c3ccc([N+](=O)[O-])cc3)CC2)o1	none
NC(=N\N=Cc1ccco1)/C(N)=N/N=Cc1ccco1	none
COc1ccc(NS(=O)(=O)c2ccc(N3C(=O)CCC3=O)cc2)cc1	DAX1 inh-1 4.7
COc1cccc(CN2CC(C(=O)N3CCN(C(C)C)CC3)CCC2=O)c1 (stereo not drawn)	DAX1 inh-1 4.6
COc1ccc(N2CC(C(=O)N[C@@H](C)C(=O)NC3CCCC3)CC2=O)cc1 (stereo partly drawn)	none
COc1ccc2oc(-c3ccc(C)c(NC(=O)c4ccc(N5CCOCC5)c([N+](=O)[O-])c4)c3)nc2c1	hgDAF-12 ag 11
COc1ccc(-c2cc(NC=O)c3ncc(-c4cccc(C(C)=O)c4)n3c2)cc1	none (no result: DAX1 inh-1)
Cc1c(C)c2c(OCC(=O)NCc3ccncc3)cc3c(c2oc1=O)CCC(C)(C)O3	DAX1 inh-1 5.9
COc1ccc(OC)c(S(=O)(=O)N2CCCCC2C(=O)N2CCN(CCO)CC2)c1 (stereo not drawn)	none (no result: DAX1 inh-1)
CS(=O)(=O)N1CCCCC1c1cc(C(=O)Nc2cccc(C#N)c2)no1 (stereo not drawn)	none (no result: DAX1 inh-1)
Cc1ccc(N2CCN(C(=O)c3nn(C)c4c3CS(=O)(=O)c3ccccc3-4)CC2C)cc1 (stereo not drawn)	none
Cc1ccc(C(CC(=O)N2CCCCC2)c2ccccc2)c(O)c1C (stereo not drawn)	ssDAF12 agonist 1.6
NC(=O)CSc1nnc2ccc(-c3ccc(Cl)cc3)nn12	none
Cc1nc(NC(=O)c2ccccc2)nc2cc3c(cc12)OCO3	hgDAF-12 ag 12
COc1ccc(/C=C(/NC(=O)c2ccc(C)cc2)C(=O)N2CCCC2)cc1OC	none
Cc1cc(C)cc(NC(=O)C(Sc2ncnc3ccccc23)c2ccccc2)c1 (stereo not drawn)	hcDAF12 agonist 6.4
CSc1ccccc1-c1nnc(-c2ccc(Cl)cc2Cl)o1	none
CC1CCC2(CC1)NC(=O)N(CC(=O)N1CC(C)CC(C)C1)C2=O (stereo not drawn)	none
Cc1c(C(=O)NN)sc(=S)n1C	none
Cc1ccccc1C(=O)Nc1ccc(Cl)cn1	none
COc1ccc(/C=N/Nc2ccccc2C(=O)O)cc1Cn1cc([N+](=O)[O-])cn1	ssDAF12 agonist 1.1
CC1(NC(=O)Nc2ccccc2)CCS(=O)(=O)C1 (stereo not drawn)	none (no result: DAX1 inh-1)
COc1ccccc1NS(=O)(=O)c1ccc2oc(SC)nc2c1	none
CCOc1ccc(NC(=O)c2ccc(OC)cc2)cc1	hgDAF-12 ag 13
O=C(/C=C/c1cccc([N+](=O)[O-])c1)Nc1ccccn1	none
O=C(NCCc1ccccc1)c1c[nH]c2c(F)cccc2c1=O	hcDAF12 agonist 5.6
Clc1ccc(-n2ncc3c(NCc4ccco4)ncnc32)cc1	hgDAF-12 ag 13
Cn1c(/C=C/c2ccccc2[N+](=O)[O-])nc2ccccc2c1=O	DAX1 inh-1 4.5
O=C(NC(Cc1c[nH]c2ccccc12)C(=O)O)c1cccc(S(=O)(=O)N2CCCCC2)c1 (stereo not drawn)	hcDAF12 agonist 5.7
COc1ccc(NC(=O)CCCc2ccccc2)cc1OC	DAX1 inh-1 4.2
Cc1oncc1-c1csc(-c2ccccc2Cl)n1	none
CC(C(=O)NC(=O)NC1CCCCC1)N1CCN(C(c2ccccc2)c2ccccc2)CC1 (stereo not drawn)	none
COc1ccc(-c2noc(-c3ccc(Cl)cc3[N+](=O)[O-])n2)cc1OC	hcDAF12 agonist 5.7
Cc1ccc(S(=O)(=O)c2nc(Nc3ccccc3C#N)sc2Cl)cc1	hcDAF12 agonist 6.3
CC(C)(C)NC(=O)C(c1cc2ccccc2o1)n1c(=O)c(-c2ccccc2)nc2ccccc21 (stereo not drawn)	ssDAF12 agonist 1.1 (no result: DAX1 inh-1)
